# Several values for one entry are separate records, joined by “and”; a condition that tells them apart may be missing. Equal values may be shown once. This is part of a sample that, as a whole, favours compounds with a hit. Of some 83,000 tested, about 20% had one in any assay.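 Compound tested at a single concentration for 48 hours in 96-well plates; a percent growth value below 10 was scored as active.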 Values without a mark were called inactive. Activity calls are given as the source filed them.
# System: HL-60(TB) leukemia
# Test: NCI-60 one-dose screen, 48 h (100 = growth as untreated, 0 = no growth, -100 = all killed)
# Conditions: 10 µM unless noted
row,SMILES,growth
1,O=C(Nc1nc2ccc([N+](=O)[O-])cc2s1)Nc1ccc(Cl)cc1Cl,50.1%
2,O=C(NNC(=S)NC(=O)c1ccccc1)c1ccc(OCc2nc3ccc(Cl)cc3[nH]2)cc1,1.3% (active)
3,COc1cc2c3c(n(CCCN4CCOCC4)c(=O)c2cc1OC)-c1nc2c(cc1C3=O)OCO2,65.2%
4,COc1ccc(CCC2NCCc3c(Br)c4c(c(OC)c32)OCO4)cc1 (stereo not given),-11.6% (active)
5,CN(C)c1nc(NCCNS(=O)(=O)c2ccc(C3=Nc4c(N)nc(N)nc4NC(c4ccc(Cl)cc4)C3)cc2)nc(Nc2ccc(F)cc2)n1 (stereo not given),-13.8% (active)
6,Cc1cccc(-c2nc(Nc3ccccc3C(=O)O)c3ccccc3n2)c1,39.4%
7,CCN1C(=O)N(CC)C2NNC(Sc3c(C(=O)O)c4ccccc4n(CC(C)C)c3=O)=NC21 (stereo not given),-53.3% (active)
8,O=C(O)c1ccc(-c2ccc(/C=N/NC(=O)c3[nH]c4ccc(Br)cc4c3-c3ccccc3)o2)cc1,-18.5% (active)
9,CSc1ccc(OCc2nc3ccccc3n2-c2cccc(NS(C)(=O)=O)c2)cc1,115% and 105%
10,FC(F)(F)c1cc2c(Cl)ncnc2n1CCN1CCOCC1,7.02% (active)
11,COc1cccc2nc(Nc3ccc(F)c(NC(=O)c4ccc(CN5CCN(C)CC5)c(C(F)(F)F)c4)c3)ccc12,-73.1% (active)
12,COc1nc(N)ncc1-c1ccc2ncnc(N3CCc4cc(F)c(Cl)cc43)c2c1,47%
13,O=C1CC(Sc2n[nH]c(-c3ccncc3)n2)C(=O)N1c1ccc(Br)cc1 (stereo not given),101%
14,O=C(Cn1c(-c2ccccc2)nc2ccccc21)N=Nc1c(O)[nH]c2ccc(Cl)cc12,57.2%
15,N#Cc1c(NC(=O)c2ccc(C(F)(F)F)cc2C(F)(F)F)sc2c1CCC(=O)C2,-24% (active)
16,Nc1nc(Nc2ccc(Cl)cc2)n(Cc2cccc(Br)c2)n1,-14.2% (active)
17,CCN1CCN(Cc2ccc(C(=O)Nc3cccc(-c4cn(-c5ccc6oc(=O)ccc6c5)nn4)c3)cc2C(F)(F)F)CC1,27.7%
18,CCC(C)(C)c1ccc(OCCCCCCN2CCN(c3ccncc3)CC2)cc1,-62.2% (active)
19,O=C(NC(=S)N1CCN(c2ncnc3c2cnn3-c2ccccc2)CC1)c1ccc(Cl)cc1,95.5%
20,COc1ccc(-c2nc3cc(C)ccc3n2CC(=O)N=Nc2c(O)[nH]c3ccccc23)cc1,8.05% (active)

row,SMILES,growth
1,COc1cc2c(c(OC)c1OC)C(=O)CC(c1cccc(NC(=O)[C@@H](N)CC(C)C)c1)O2 (stereo not given in full),96.6%
2,CN(C)c1nc(NCCNS(=O)(=O)c2ccc(C3=Nc4c(N)nc(N)nc4NC(c4ccc(Cl)cc4)C3)cc2)nc(N2CCOCC2)n1 (stereo not given),28.1%
3,Cc1ccc(C(=O)Nc2cc(-n3ccnc3)cc(C(F)(F)F)c2)cc1-n1cc(-c2cnc3cccnn23)nn1,50.5%
4,CC(=O)Nc1ccc(-n2cnc3cc(-c4ccc(NS(C)(=O)=O)cc4)ccc32)cc1,59.9%
5,COC(=O)c1cc(C(C)=O)n2c3ccccc3c3ccccc3c12,101%
6,Nc1nc(-c2ccccc2)c(N=Nc2ccc(Cl)cc2Cl)s1,-31.7% (active)
7,CCOC(=O)COc1c(OC)c(OC)cc2oc(-c3cccc(C(=O)Nc4ccc(Cl)cc4)c3)cc(=O)c12,97.6%
8,O=C(c1ccc(Cl)cc1)c1ccc(OCCCN2CCN(c3ccncc3)CC2)cc1,-3.36% (active)
9,O=C(c1ccccc1)C(c1c[nH]c2ccccc12)c1c[nH]c2ccccc12,53.8%
10,CNC(=O)c1cc(Oc2ccc3nc(NC(=O)Nc4cccc(OC(F)(F)F)c4)sc3c2)ccn1,62.7%
11,CCOc1ccc2[nH]c(=O)c(C(c3nnnn3CC3CCCO3)N3CCN(Cc4ccccc4)CC3)cc2c1 (stereo not given),149%
12,CCOP(=O)(OCC)O[C@H]1CC[C@]2(C)[C@H]3CC[C@@H]4[C@@H]([C@](C)(O)CCC=C(C)C)CC[C@@]4(C)[C@]3(C)CC[C@H]2C1(C)C,0.463% (active)
13,O=C(O)CCCCCCCCCCN1C(=O)/C(=C/c2cnc(-c3ccc(Cl)cc3)s2)SC1=S,33.7%
14,N#Cc1c(-c2ccc(F)cc2)nc(SCc2ccc([N+](=O)[O-])cc2)nc1N1CCOCC1,82.7%
15,CC(=O)c1cc(C(=O)c2ccc3c(c2)NC(=O)CO3)n2ccc3ccccc3c12,94.7%
16,COc1ccc(C(=O)/C=C/c2ccc(Cl)c(C(F)(F)F)c2)cc1S(N)(=O)=O,6.1% (active)
17,CC12CC[C@@H]3[C@]4(C)COC(c5cn[nH]c5-c5cccc(Br)c5)O[C@@H]4CC[C@@]3(C)[C@@H]1CC(C1=CCOC1=O)O2 (stereo not given in full),13%
18,C/C(=N/O)c1ccc(NC(=O)CSc2nnc(-c3ccc(-c4nc5ccc(Cl)cc5[nH]4)cc3)o2)cc1,44%
19,COc1cc(C2CC(c3ccc(Oc4ccc(Cl)cc4)cc3)=NN2c2nc(-c3ccc(Cl)cc3)c(C#N)c(N3CCOCC3)n2)cc(OC)c1OC (stereo not given),102%
20,C/C(=N\Nc1ccc(C(=O)O)cc1)c1cnn(-c2cc(=O)[nH]c3ccc(C)cc23)c1C,101%

# Source: PubChem BioAssay (NCI)
